Test results as given in PubChem BioAssay (EPA / NIEHS).
Where “and” joins values, the source holds several entries; their conditions need not be identical. Equal entries are not always repeated. Results filed as inconclusive are left out. Calls of active or inactive are those of the source. How the source made its calls, unless noted: active means hit-call score of the fitted dose curve at least 0.9, where 1 is the maximum; inactive means score below 0.9.

Experiments:
[1] = BSK_4H_Eotaxin3: BioMAP Diversity Plus: 4H Assay for Eotaxin 3 Biomarker Activity (AID 2283000); details: primary human endothelial cells (HUVEC); actives raise or lower the signal;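 further: CCL26 protein level quantified by ELISA in parallel with SRB cytotoxicity check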
Summary of the method: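 HUVEC, 24 h post-dose, ELISA for Eotaxin-3/CCL26. Gain or loss of signal fitted bidirectionally vs DMSO baseline.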

[2] = read-out: Intercellular Adhesion Molecule 1 (ICAM1), ICAM1 (gene 3383); assay: BSK_3C_ICAM1: BioMAP Diversity Plus: 3C Assay for Intercellular Adhesion Molecule 1 (ICAM1) Biomarker Activity (AID 2283003); details: primary human endothelial cells (HUVEC); actives raise or lower the signal
Summary of the method: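 Chemicals are dosed onto primary human umbilical vein endothelium (3C system). After 24 h, ICAM-1 is measured by ELISA, and responses are fitted bidirectionally relative to DMSO.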

[3] = BSK_3C_Proliferation: Cell Proliferation Assessment in the BioMAP Diversity Plus: 3C Assay (AID 2283006); details: primary human endothelial cells (HUVEC);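 on AC50: potency may reflect either rise or fall in cell number versus DMSO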
Summary of the method: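 Cells (human umbilical vein endothelial, sub-confluent) receive test chemical; after 48 h they are fixed in 10% trichloroacetic acid, stained with 0.1% SRB and read at 560 nm. Activity is referenced to DMSO, fitting increases and decreases.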

[4] = read-out: E-selectin (Homo sapiens) (UniProt P16581); assay: BSK_3C_Eselectin: BioMAP Diversity Plus: 3C Assay for Eselectin Biomarker Activity (AID 2283015); details: primary human endothelial cells (HUVEC); actives raise or lower the signal;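 further: cell surface E-selectin protein quantified by ELISA 24 h after dosing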
Summary of the method: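 Primary human umbilical vein endothelial cells (3C system) were dosed with chemical and cell-surface E-selectin measured by ELISA 24 h later. Bidirectional curve fitting used DMSO as negative control and baseline.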

[5] = read-out: Interleukin-1 alpha (IL1a), IL1A (gene 3552); assay: BSK_BE3C_IL1a: BioMAP Diversity Plus: BE3C Assay for Interleukin-1 alpha (IL1a) Biomarker Activity (AID 2283016); details: primary human bronchial epithelial cells; actives raise or lower the signal
Summary of the method: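 Signal from IL-1a ELISA, taken 24 h after chemical dosing of human bronchial epithelial cells, is compared with DMSO as baseline using bidirectional curve fitting.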

[6] = read-out: Monocyte Chemoattractant Protein-1 (MCP1), CCL2 (gene 6347); assay: BSK_3C_MCP1: BioMAP Diversity Plus: 3C Assay for Monocyte Chemoattractant Protein-1 (MCP1) Biomarker Activity (AID 2283017); details: primary human endothelial cells (HUVEC); actives raise or lower the signal
Summary of the method: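 Primary human umbilical vein endothelial cells (3C system) were exposed to test chemical for 24 h, after which MCP-1 was quantified by ELISA. Activity was fitted bidirectionally against DMSO as negative control and baseline.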

[7] = read-out: Monocyte Chemoattractant Protein-1 (MCP1), CCL2 (gene 6347); assay: BSK_4H_MCP1: BioMAP Diversity Plus: 4H Assay for Monocyte Chemoattractant Protein-1 (MCP1) Biomarker Activity (AID 2283018); details: primary human endothelial cells (HUVEC); actives raise or lower the signal
Summary of the method: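 Endothelial cells from umbilical vein were treated with test chemical, then after 24 h MCP-1 levels were quantified by ELISA; endpoint values came from bidirectional fitting with DMSO as baseline of activity.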

[8] = read-out: Human Leukocyte Antigen - DR isotype (HLADR), HLA-DRA (gene 3122); assay: BSK_3C_HLADR: BioMAP Diversity Plus: 3C Assay for Human Leukocyte Antigen - DR isotype (HLADR) Biomarker Activity (AID 2283019); details: primary human endothelial cells (HUVEC); actives raise or lower the signal;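 further: ELISA of cell-surface HLA-DR on HUVEC 24 h after dosing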
Summary of the method: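 Primary human umbilical vein endothelial cells (3C system) were dosed with compound and cell-surface HLA-DR was quantified by ELISA at 24 h. Activity was fitted bidirectionally against DMSO as negative control and baseline.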

[9] = target: human Peroxisome Proliferator-activated Receptor alpha (PPARa), PPARA (gene 5465) (UniProt Q07869); assay: ATG_PPARa_TRANS: Attagene TRANS-FACTORIAL HepG2 Assay for human Peroxisome Proliferator-activated Receptor alpha (PPARa) (AID 2283001; active means hit-call score of the fitted dose curve at least 0.9, where 1 is the maximum;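 on AC50: potency for gain of reporter signal over DMSO so agonist or activator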)
Sequence of human Peroxisome Proliferator-activated Receptor alpha (PPARa), PPARA (gene 5465) (Q07869 whole entry, looked up): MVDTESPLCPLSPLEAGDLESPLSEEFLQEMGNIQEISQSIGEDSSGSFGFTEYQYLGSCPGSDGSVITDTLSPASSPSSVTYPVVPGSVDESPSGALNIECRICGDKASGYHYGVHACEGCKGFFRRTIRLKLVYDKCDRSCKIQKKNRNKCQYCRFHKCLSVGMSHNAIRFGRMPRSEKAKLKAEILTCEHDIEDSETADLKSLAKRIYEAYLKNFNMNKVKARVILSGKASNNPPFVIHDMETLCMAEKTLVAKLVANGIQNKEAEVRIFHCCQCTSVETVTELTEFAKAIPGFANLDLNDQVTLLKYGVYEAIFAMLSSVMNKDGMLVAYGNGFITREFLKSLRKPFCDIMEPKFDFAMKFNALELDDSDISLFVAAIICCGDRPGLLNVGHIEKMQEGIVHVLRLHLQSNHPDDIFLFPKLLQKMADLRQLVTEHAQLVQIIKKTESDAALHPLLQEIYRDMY
Summary of the method: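 Cells (HepG2) are transfected with multiple reporter transcription units, exposed to chemical for 24 h, then total RNA is reverse-transcribed and amplified. Labelled products are quantified by capillary electrophoresis; induction is referenced to DMSO.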

[10] = target: human Peroxisome Proliferator-activated Receptor delta (PPARd), PPARD (gene 5467) (UniProt Q03181); assay: ATG_PPARd_TRANS: Attagene TRANS-FACTORIAL HepG2 Assay for human Peroxisome Proliferator-activated Receptor delta (PPARd) (AID 2283002; active means hit-call score of the fitted dose curve at least 0.9, where 1 is the maximum)
Sequence of human Peroxisome Proliferator-activated Receptor delta (PPARd), PPARD (gene 5467) (Q03181 whole entry, looked up, the tested form may be a part): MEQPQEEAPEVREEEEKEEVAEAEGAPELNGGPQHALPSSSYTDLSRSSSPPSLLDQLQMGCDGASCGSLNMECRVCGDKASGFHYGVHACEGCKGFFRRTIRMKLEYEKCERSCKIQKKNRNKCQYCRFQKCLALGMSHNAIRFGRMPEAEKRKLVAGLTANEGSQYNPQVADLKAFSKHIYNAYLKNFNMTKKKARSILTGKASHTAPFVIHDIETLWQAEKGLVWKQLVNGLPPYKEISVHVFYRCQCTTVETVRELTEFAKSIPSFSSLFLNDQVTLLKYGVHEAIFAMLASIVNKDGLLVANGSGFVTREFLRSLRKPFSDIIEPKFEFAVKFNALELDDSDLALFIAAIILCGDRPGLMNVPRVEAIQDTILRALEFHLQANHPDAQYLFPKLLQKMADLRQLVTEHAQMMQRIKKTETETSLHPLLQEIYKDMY
Summary of the method: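 HepG2 cells transiently transfected with multiplexed GAL4-UAS reporter units and exogenous chimeric NR-Gal4 proteins; 24 h compound exposure. Reporter mRNA measured by RT-PCR, 6-FAM labelling, HpaI digestion and capillary electrophoresis; gain of signal versus DMSO.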

[11] = target: Peroxisome proliferator-activated receptor gamma (Homo sapiens) (UniProt P37231); assay: ATG_PPARg_TRANS: Attagene TRANS-FACTORIAL HepG2 Assay for human Peroxisome Proliferator-activated Receptor-gamma (PPARg) (AID 2283007; active means hit-call score of the fitted dose curve at least 0.9, where 1 is the maximum)
Sequence of Peroxisome proliferator-activated receptor gamma (Homo sapiens) (P37231 whole entry, looked up, the tested form may be a part): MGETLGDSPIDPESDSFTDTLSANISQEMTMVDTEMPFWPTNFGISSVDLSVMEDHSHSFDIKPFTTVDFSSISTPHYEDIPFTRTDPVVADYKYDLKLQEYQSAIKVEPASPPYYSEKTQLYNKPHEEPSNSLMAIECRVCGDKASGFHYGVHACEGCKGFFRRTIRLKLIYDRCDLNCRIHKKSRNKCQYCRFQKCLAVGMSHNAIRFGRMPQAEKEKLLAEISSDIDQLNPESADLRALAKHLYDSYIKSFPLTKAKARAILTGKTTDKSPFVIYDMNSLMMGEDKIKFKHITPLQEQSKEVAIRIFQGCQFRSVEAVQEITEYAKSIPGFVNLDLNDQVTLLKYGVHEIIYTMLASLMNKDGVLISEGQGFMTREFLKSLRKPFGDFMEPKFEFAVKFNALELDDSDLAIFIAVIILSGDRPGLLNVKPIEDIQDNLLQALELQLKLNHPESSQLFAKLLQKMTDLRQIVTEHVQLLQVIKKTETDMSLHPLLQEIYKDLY
Summary of the method: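 HepG2 cells transiently transfected with multiplexed GAL4-UAS reporter units and exogenous chimeric NR-Gal4 proteins; reporter mRNA quantified after 24 h compound exposure by RT-PCR, fluorescent labelling, HpaI digestion and capillary electrophoresis; gain-of-signal fitted versus DMSO baseline.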

[12] = target: Nuclear receptor subfamily 1 group I member 2 (Homo sapiens) (UniProt O75469); assay: ATG_PXR_TRANS: Attagene TRANS-FACTORIAL HepG2 Assay for human Pregnane X Receptor (PXR) (AID 2283008; active means hit-call score of the fitted dose curve at least 0.9, where 1 is the maximum)
Sequence of Nuclear receptor subfamily 1 group I member 2 (Homo sapiens) (O75469 whole entry, looked up, the tested form may be a part): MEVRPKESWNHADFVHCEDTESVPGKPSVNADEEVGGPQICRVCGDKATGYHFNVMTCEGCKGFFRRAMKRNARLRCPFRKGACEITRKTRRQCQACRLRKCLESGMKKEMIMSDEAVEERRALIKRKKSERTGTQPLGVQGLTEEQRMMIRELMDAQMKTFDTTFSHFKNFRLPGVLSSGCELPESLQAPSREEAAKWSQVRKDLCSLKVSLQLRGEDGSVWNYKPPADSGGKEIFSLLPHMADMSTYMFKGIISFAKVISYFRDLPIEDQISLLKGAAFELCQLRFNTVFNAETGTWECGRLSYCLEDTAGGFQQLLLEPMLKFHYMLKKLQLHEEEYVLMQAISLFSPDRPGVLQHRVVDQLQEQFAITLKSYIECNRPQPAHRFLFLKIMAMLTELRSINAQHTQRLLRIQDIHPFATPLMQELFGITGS
Summary of the method: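 Transactivation by exogenous PXR–GAL4 fusion measured as reporter transcript induction after 24 h compound treatment of transfected human HepG2 cells. Read-out via RT-PCR and capillary electrophoresis of labelled fragments, fitted upward relative to DMSO.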

[13] = target: human RAR-related Orphan Receptor beta (RORb), RORB (gene 6096) (UniProt Q92753); assay: ATG_RORb_TRANS: Attagene TRANS-FACTORIAL HepG2 Assay for human RAR-related Orphan Receptor beta (RORb) (AID 2283010; active means hit-call score of the fitted dose curve at least 0.9, where 1 is the maximum)
Sequence of human RAR-related Orphan Receptor beta (RORb), RORB (gene 6096) (Q92753 whole entry, looked up, the tested form may be a part): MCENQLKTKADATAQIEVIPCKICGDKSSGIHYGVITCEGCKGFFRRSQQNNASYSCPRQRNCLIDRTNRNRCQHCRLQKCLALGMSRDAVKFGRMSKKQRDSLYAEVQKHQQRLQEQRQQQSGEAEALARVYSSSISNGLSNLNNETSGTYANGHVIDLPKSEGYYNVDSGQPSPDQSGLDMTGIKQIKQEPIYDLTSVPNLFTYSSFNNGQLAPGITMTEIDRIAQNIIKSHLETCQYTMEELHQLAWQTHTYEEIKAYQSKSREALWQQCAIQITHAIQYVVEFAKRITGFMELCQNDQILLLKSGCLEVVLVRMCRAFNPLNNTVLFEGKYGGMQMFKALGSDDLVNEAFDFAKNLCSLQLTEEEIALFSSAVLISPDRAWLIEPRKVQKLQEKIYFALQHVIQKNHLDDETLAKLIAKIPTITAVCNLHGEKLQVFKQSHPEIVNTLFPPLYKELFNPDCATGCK
Summary of the method: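 Transfect HepG2 with multiple GAL4-UAS reporter transcription units; dose chemicals for 24 h; isolate RNA, reverse-transcribe and PCR-amplify reporter sequences; label, digest and resolve fragments by capillary electrophoresis; fit increases relative to DMSO.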

[14] = target: Retinoic acid receptor RXR-alpha (Homo sapiens) (UniProt P19793); assay: ATG_RXRa_TRANS: Attagene TRANS-FACTORIAL HepG2 Assay for human Retinoid X Receptor alpha (RXRa) (AID 2283012; active means hit-call score of the fitted dose curve at least 0.9, where 1 is the maximum)
Sequence of Retinoic acid receptor RXR-alpha (Homo sapiens) (P19793 whole entry, looked up, the tested form may be a part): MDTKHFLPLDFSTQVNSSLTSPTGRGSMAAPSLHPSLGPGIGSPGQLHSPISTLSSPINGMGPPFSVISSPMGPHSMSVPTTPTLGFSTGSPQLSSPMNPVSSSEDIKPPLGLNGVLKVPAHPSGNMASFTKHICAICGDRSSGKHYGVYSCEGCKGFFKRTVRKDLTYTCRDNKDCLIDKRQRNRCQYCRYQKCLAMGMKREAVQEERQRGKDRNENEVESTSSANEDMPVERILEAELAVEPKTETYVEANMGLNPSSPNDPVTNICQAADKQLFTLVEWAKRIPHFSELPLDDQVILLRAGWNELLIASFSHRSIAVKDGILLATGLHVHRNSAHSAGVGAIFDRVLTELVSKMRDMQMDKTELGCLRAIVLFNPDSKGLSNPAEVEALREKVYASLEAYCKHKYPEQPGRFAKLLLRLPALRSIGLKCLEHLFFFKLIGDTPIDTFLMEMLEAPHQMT
Summary of the method: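 Measures exogenous chimeric NR-GAL4 activity in transfected HepG2 liver cells after 24 h of dosing. Induced reporter mRNA was detected by RT-PCR with capillary electrophoresis, and gain of signal was analysed against DMSO.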

[15] = target: human Retinoid X Receptor beta (RXRb), RXRB (gene 6257) (UniProt P28702); assay: ATG_RXRb_TRANS: Attagene TRANS-FACTORIAL HepG2 Assay for human Retinoid X Receptor beta (RXRb) (AID 2283013; active means hit-call score of the fitted dose curve at least 0.9, where 1 is the maximum)
Sequence of human Retinoid X Receptor beta (RXRb), RXRB (gene 6257) (P28702 whole entry, looked up, the tested form may be a part): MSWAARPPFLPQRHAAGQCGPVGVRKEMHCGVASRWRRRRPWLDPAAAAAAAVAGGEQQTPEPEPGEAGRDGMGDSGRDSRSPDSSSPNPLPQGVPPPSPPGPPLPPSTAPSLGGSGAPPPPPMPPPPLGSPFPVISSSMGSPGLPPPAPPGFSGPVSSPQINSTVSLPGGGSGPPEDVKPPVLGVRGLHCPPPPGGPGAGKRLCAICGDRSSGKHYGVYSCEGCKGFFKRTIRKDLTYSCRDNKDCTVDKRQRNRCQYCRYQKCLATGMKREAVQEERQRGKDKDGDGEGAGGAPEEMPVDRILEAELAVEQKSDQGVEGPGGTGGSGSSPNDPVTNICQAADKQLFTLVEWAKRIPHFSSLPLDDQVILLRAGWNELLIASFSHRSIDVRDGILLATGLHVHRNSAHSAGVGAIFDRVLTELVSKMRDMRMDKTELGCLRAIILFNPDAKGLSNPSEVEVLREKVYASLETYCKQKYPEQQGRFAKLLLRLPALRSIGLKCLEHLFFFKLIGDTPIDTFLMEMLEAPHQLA
Summary of the method: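 Chimeric receptor-Gal4 activity was assessed in transiently transfected human HepG2 cells after 24 h exposure. Transcripts from GAL4-UAS reporters were quantified by fluorescent RT-PCR and capillary electrophoresis, with DMSO as negative control and baseline.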

[16] = target: human Retinoic Acid Receptor beta (RARb), RARB (gene 5915) (UniProt P10826); assay: ATG_RARb_TRANS: Attagene TRANS-FACTORIAL HepG2 Assay for human Retinoic Acid Receptor beta (AID 2283004; active means hit-call score of the fitted dose curve at least 0.9, where 1 is the maximum)
Sequence of human Retinoic Acid Receptor beta (RARb), RARB (gene 5915) (P10826 whole entry, looked up, the tested form may be a part): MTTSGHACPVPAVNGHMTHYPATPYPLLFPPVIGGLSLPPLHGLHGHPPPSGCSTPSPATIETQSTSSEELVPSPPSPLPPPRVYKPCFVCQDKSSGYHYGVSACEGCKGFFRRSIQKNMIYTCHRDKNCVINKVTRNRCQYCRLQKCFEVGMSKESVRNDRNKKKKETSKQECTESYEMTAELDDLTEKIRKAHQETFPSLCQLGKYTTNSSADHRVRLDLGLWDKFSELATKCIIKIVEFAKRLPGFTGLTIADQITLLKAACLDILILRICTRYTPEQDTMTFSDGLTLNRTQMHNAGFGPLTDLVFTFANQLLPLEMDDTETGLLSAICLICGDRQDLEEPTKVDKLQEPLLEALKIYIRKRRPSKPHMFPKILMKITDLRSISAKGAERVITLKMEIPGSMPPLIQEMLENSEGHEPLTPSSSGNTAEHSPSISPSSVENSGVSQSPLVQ
Summary of the method: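 HepG2 cells transiently transfected with multiplexed GAL4-UAS reporter units expressing chimeric NR–Gal4 fusions; 24 h compound exposure. Reporter mRNA quantified by RT-PCR, 6-FAM labelling, HpaI digestion and capillary electrophoresis; gain-of-signal fitted against DMSO baseline.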

[17] = target: Retinoic acid receptor alpha (Homo sapiens) (UniProt P10276); assay: ATG_RARa_TRANS: Attagene TRANS-FACTORIAL HepG2 Assay for human Retinoic Acid Receptor alpha (RARa) (AID 2283005; active means hit-call score of the fitted dose curve at least 0.9, where 1 is the maximum)
Summary of the method: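 HepG2 cells transiently transfected with multiple reporter units expressing chimeric RARα-GAL4 fusion, with GAL4-UAS-driven reporters. After 24 h compound exposure, reporter mRNA induction quantified by RT-PCR and capillary electrophoresis with fluorescent labeling; gain-of-signal fitted relative to DMSO control.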

[18] = target: human Retinoic Acid Receptor gamma (RARg), RARG (gene 5916) (UniProt P13631); assay: ATG_RARg_TRANS: Attagene TRANS-FACTORIAL HepG2 Assay for human Retinoic Acid Receptor gamma (RARg) (AID 2283009; active means hit-call score of the fitted dose curve at least 0.9, where 1 is the maximum)
Summary of the method: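 TRANS format measured activity of exogenous NR-GAL4 fusion (RARg) in transfected HepG2 liver cells after 24 h dosing. Induced reporter RNA was detected by RT-PCR/capillary electrophoresis fluorescence, analysed in the positive direction against DMSO.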

[19] = target: human Thyroid Receptor alpha (THRa1), THRA (gene 7067) (UniProt P10827); assay: ATG_THRa1_TRANS: Attagene TRANS-FACTORIAL HepG2 Assay for human Thyroid Receptor alpha (THRa1) (AID 2283014; active means hit-call score of the fitted dose curve at least 0.9, where 1 is the maximum)
Sequence of human Thyroid Receptor alpha (THRa1), THRA (gene 7067) (P10827 whole entry, looked up, the tested form may be a part): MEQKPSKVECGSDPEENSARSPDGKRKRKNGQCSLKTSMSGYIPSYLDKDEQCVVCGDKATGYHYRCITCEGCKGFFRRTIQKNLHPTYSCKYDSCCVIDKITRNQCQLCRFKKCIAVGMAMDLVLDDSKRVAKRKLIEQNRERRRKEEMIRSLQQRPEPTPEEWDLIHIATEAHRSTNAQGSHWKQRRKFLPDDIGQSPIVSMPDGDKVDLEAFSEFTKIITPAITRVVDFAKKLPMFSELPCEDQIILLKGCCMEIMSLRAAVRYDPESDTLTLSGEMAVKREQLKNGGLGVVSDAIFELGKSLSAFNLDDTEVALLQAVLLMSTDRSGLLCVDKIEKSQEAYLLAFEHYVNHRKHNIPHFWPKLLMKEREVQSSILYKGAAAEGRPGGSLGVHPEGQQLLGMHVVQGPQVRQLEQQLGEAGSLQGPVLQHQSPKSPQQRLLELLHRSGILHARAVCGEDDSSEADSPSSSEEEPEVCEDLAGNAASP
Summary of the method: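 HepG2 cells transiently transfected with multiplexed GAL4-UAS reporter units for exogenous chimeric THRa1-Gal4; reporter mRNA measured 24 h after dosing by RT-PCR, 6-FAM labelling, HpaI digestion and capillary electrophoresis. Gain-of-signal fitted versus DMSO baseline.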

Measured: AC50

Sequence of E-selectin (Homo sapiens) (P16581 whole entry, looked up): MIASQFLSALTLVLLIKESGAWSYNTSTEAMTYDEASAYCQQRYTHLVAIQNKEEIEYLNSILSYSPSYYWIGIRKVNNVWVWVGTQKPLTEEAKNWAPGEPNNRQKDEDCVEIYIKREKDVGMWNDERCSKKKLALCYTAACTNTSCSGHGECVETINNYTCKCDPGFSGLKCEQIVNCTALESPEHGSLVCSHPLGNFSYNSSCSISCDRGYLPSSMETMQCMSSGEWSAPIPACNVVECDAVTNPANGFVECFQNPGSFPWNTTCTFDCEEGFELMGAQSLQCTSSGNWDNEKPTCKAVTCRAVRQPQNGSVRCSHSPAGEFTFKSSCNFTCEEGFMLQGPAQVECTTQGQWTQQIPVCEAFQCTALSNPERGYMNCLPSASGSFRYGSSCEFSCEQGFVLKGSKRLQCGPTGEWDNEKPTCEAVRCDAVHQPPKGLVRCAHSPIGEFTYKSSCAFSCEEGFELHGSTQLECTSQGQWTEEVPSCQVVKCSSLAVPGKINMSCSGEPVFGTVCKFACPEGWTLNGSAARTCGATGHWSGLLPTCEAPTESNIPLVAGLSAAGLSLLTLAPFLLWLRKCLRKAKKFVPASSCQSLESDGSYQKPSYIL

O=C(O)C(F)(F)OC(F)(F)C(F)(F)OC(F)(F)C(F)(F)C(F)(F)C(F)(F)F
active: [3] 54.5 µM and 48.8 µM | [5] 50.4 µM and 55.2 µM
inactive: [1] | [2] | [4] | [6] | [7] | [8]

CCCCCC#CC(=O)OC
inactive: [9] | [10] | [12] | [13] | [14]
active: [11] 12.9 µM | [15] 100 µM

C=C(F)C(=O)OC(C(F)(F)F)C(F)(F)F
inactive: [1] | [2] | [3] | [4] | [5] | [6] | [7] | [8]

Cc1cc(O)c2c(c1)C(=O)c1cc(O)cc(O)c1C2=O
inactive: [10] | [16] | [17] | [18] | [13] | [14]
active: [9] 27.5 µM | [11] 9.51 µM | [12] 6.34 µM | [19] 12.6 µM

C/C=C(\C)C(=O)OC/C=C(\C)CCC=C(C)C
inactive: [9] | [10] | [12] | [13] | [19]
active: [11] 12.3 µM | [14] 30.7 µM | [15] 4.63 µM

CCCCN(CCO)CCO
not listed: [9] | [10] | [12] | [15] | [16] | [17] | [18]
inactive: all other assays above
